Test results from PubChem BioAssay (NCATS).
Where “and” joins values, the source holds several entries; their conditions need not be identical. Equal values may be shown once. Inconclusive results are not listed. A call without a number means that no potency is given here. More than one record can exist for a structure, and the calls need not agree. Calls of active or inactive are those of the source. Calls follow the shape of the dose curve; as a rule, active = well fitted curve in the direction sought with a large enough effect; inconclusive = small, poorly fitted or top-dose-only effect, or another doubt; inactive = no such curve, though single readings can be large; an effect the other way counts as inactive or inconclusive.

What was measured:
[1] = biological target: Luciferin 4-monooxygenase (Photinus pyralis) (UniProt P08659); experiment: Primary firefly luciferase (FLuc) qHTS assay for identification of artifact compounds. (AID 1845220); conditions: outcome: dose series up to 54.1 µM unless noted; also: nearly all actives have a fitted effect of over 60% in size; as to activity change, negative = inhibition: series mostly up to about 54 µM
How it was run: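 D-luciferin and ATP (10 uM each, final) in Tris acetate buffer pH 7.6 were incubated with compounds for 15 min at room temperature. The reaction was started with 10 nM Photinus pyralis luciferase and luminescence read after 5 min. Percent inhibition was fitted to a 4-parameter Hill equation.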

[2] = system: Nanoluciferase (engineered Oplophorus gracilirostris luciferase); experiment: Primary Nanoluciferase (NLuc) qHTS assay for identification of artifact compounds. (AID 1845222); also: series mostly up to about 54 µM
How it was run: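 Diluted conditioned medium from NLuc-expressing S16 cells treated with compounds for 15 min at room temperature, then Nano-Glo substrate added; luminescence read after 5 min. Percent inhibition versus no-enzyme and DMSO controls fitted to 4-parameter Hill equation.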

[3] = biological target: Phospholipid hydroperoxide glutathione peroxidase GPX4 (Homo sapiens) (UniProt P36969); experiment: Primary qHTS Assay for Inhibitors of Recombinant Selenoprotein Glutathione Peroxidase 4 (GPX4) (AID 1845192); also: nearly all actives have a fitted effect of over 65% in size; also: potency is read from the fitted curve at half-maximal effect; as to activity change, negative = inhibition: series mostly up to about 50 µM
Sequence of Phospholipid hydroperoxide glutathione peroxidase GPX4 (Homo sapiens) (P36969 whole entry, looked up): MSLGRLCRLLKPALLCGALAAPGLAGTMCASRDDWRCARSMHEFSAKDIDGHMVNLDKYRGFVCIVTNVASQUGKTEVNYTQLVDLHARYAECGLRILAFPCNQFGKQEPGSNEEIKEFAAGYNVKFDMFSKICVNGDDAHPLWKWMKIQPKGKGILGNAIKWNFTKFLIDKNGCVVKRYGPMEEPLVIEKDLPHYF
How it was run: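 GR-coupled assay: recombinant GPX4 preincubated 30 min with compound at room temperature; final 200 nM GPX4, 1 mM GSH, 0.5 mM cumene hydroperoxide, 0.5 mM NADPH, 100 nM GR, 0.01% BSA, pH 7.5 Tris. NADPH fluorescence (340/450 nm) read at 0 and 15 min.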

[4] = Quantitative High-Throughput drug screen in 47 multiple myeloma cell lines against the NCATS MIPE library collection: FR4_PLB cell viability assay (AID 1918924; also: nearly all actives have a fitted effect of over 35% in size; also: potency is read from the fitted curve at half-maximal effect)
How it was run: (§1)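 Inhibition of cell viability is measured here. Each line was plated at 500 cells per well, treated with MIPE 4.0 drugs, kept 48 hours at 37C, then assayed for ATP content by CellTiter-Glo luminescence.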

[5] = Quantitative High-Throughput drug screen in 47 multiple myeloma cell lines against the NCATS MIPE library collection: Delta47_JCRB cell viability assay (AID 1918925; also: nearly all actives have a fitted effect of over 45% in size; also: potency is read from the fitted curve at half-maximal effect)
How it was run: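 qHTS of the MIPE 4.0 collection: 500 myeloma cells/well, 48 h drug exposure at 37C in 5% CO2, then CellTiter-Glo for 5 min at room temperature before luminescence reading.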

[6] = Quantitative High-Throughput drug screen in 47 multiple myeloma cell lines against the NCATS MIPE library collection: ARP1_JJKsccF8 cell viability assay (AID 1918928; also: nearly all actives have a fitted effect of over 40% in size; also: potency is read from the fitted curve at half-maximal effect)
Text: (§2) PI: Beverly A. Mock Ph.D.
(§3) Laboratory of Cancer Biology and Genetics,
(§4) Center for Cancer Research, National Cancer Institute,
(§5) National Institute of Health, Bethesda, Maryland
(§6) Drug resistance and disease progression are common in multiple myeloma (MM) patients, underscoring the need for new therapeutic combinations. […] We hypothesized that effective combinations would reduce MYC expression and enhance p16 activity. […] These preclinical data identify potentially useful drug combinations for evaluation in drug-resistant MM and reveal potential mechanisms of combined drug sensitivity.
(§7) Described herein is the primary MIPE qHTS used to cherrypick compounds. Validated compounds were then further tested for potential synergistic activiy.
(§8) [1] Peat TJ, Gaikwad SM, Dubois W, Gyabaah-Kessie N, Zhang S, Gorjifard S, Phyo Z, Andres M, Hughitt VK, Simpson RM, Miller MA, Girvin AT, Taylor A, Williams D, D'Antonio N, Zhang Y, Rajagopalan A, Flietner E, Wilson K, Zhang X, Shinn P, Klumpp-Thomas C, McKnight C, Itkin Z, Chen L, Kazandijian D, Zhang J, Michalowski AM, Simmons JK, Keats J, Thomas CJ, Mock BA. Drug combinations identified by high-throughput screening promote cell cycle transition and upregulate Smad pathways in myeloma. Cancer Lett. 2023 Aug 1;568:216284. doi: 10.1016/j.canlet.2023.216284. Epub 2023 Jun 24. PMID: 37356470; PMCID: PMC10408729.
(§9) SEQUENCE No. (e.g., 1, 2, 3, etc.); […] (e.g., Cells, Incubation, Reagent, etc.); VALUE and DESCRIPTION.
(§10) 1; Cells; 5 uL; white, solid bottom 1536-well Greiner assay plate.
(§11) 2; Compounds; 23 nL; Kalypsis pin tool (Wako USA) equipped with a 1536-well pin head to transfer to the assay plates.
(§12) 3; Incubation; 48 hours; 37C incubation.
(§13) 4; Reagent;5uL; CellTiter Glo (Promega).
(§14) 5; Detector; 425V; Luminescence; Viewlux PerkinElmer.
(§15) NOTES (numbers refer to Sequence numbers above)
(§16) 1. The cell-based screening methods employed in this study were like those previously published. Briefly, the corresponding myeloma cell lines were screened in 1,536-well plates with 500 cells, 5-uL per well for inhibition of cell viability (assessed by measuring ATP levels with CellTiterGlo).
2. NCATS MIPE 4.0 library of approved and investigational drugs were added using the Kalypsis pin tool. Wells treated with DMSO only for 100% viability and media only cells for 0% viability were used as controls.
(§17) 3. The assay plates were covered and incubated for 48 hours in a 37C, 5% CO2 incubator with controlled humidity.
(§18) 4. After 48 hours, CellTilter-GloTM luminescent substrate mix (Promega) reagent was added to the assay plate and plates we incubated for 5 min at room temperature.
(§19) 5. Signal was measured as median relative luminescence units on a ViewLux (PerkinElmer) multiplate reader.
(§20) [1] Heske CM, Davis MI, Baumgart JT, Wilson K, Gormally MV, Chen L, Zhang X, Ceribelli M, Duveau DY, Guha R, Ferrer M, Arnaldez FI, Ji J, Tran HL, Zhang Y, Mendoza A, Helman LJ, Thomas CJ. Matrix Screen Identifies Synergistic Combination of PARP Inhibitors and Nicotinamide Phosphoribosyltransferase (NAMPT) Inhibitors in Ewing Sarcoma. Clin Cancer Res. 2017 Dec 1;23(23):7301-7311. doi: 10.1158/1078-0432.CCR-17-1121. Epub 2017 Sep 12. PMID: 28899971; PMCID: PMC6636827.

[7] = Quantitative High-Throughput drug screen in 47 multiple myeloma cell lines against the NCATS MIPE library collection: ARD_JJKsccE7 cell viability assay (AID 1918929; also: potency is read from the fitted curve at half-maximal effect)
Text: as §2, §3, §4, §5, §6, §7, §8, §9, §10, §11, §12, §13, §14, §15, §16
2. NCATS MIPE 4.0 library of approved and investigational drugs were added using the Kalypsis pin tool. Wells treated with DMSO only for 100% viability and media only wells for 0% viability were used as controls.
as §17, §18, §19, §20

[8] = Quantitative High-Throughput drug screen in 47 multiple myeloma cell lines against the NCATS MIPE library collection: Karpas620_DSMZ cell viability assay (AID 1918959); also: nearly all actives have a fitted effect of over 30% in size; also: potency is read from the fitted curve at half-maximal effect
How it was run: as §1

[9] = Primary fluorescence-based thiol-reactive (MSTI) qHTS assay for identification of artifact compounds. (AID 1845221);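 also: series mostly up to about 54 µM; thiol-reactive compounds lower the probe fluorescence signal; nearly all actives have a fitted effect of over 65% in size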
How it was run: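 qHTS titration of compound; 4 uM MSTI, PBS pH 7.4, 2% DMSO; 1 h RT, dark; fluorescence 525/598 nm; normalized to Acetyl-MSTI and MSTI; 4-parameter Hill fit.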

[10] = Primary redox qHTS assay for identification of artifact compounds. (AID 1845223)
Text: PI: Alexander Tropsha Ph.D.
UNC Eshelman School of Pharmacy
University of North Carolina, Chapel Hill, North Carolina
Hits from high-throughput screening (HTS) of chemical libraries are often false positives due to their interference with the assay detection technology. In response to this problem, we generated the largest publicly available library of chemical liabilities and developed a free webtool to predict HTS artifacts, both of which are described herein. More specifically, we generated, curated, and integrated HTS datasets for thiol reactivity, redox activity, and luciferase (firefly and nano) activity. Using these curated datasets, we developed and validated several Quantitative Structure-Interference Relationship (QSIR) models to predict nuisance behavior. […] These models were employed for virtual profiling of the National Center for Advancing Translational Science's (NCATS) in-house library, and 256 compounds for each assay were selected for the experimental validation of nuisance behavior. The BA for these external predictions ranged from 58 to 78% for compounds within the applicability domains of the models. […] The models developed in this study, along with aggregation models previously developed by our group (SCAM Detective) were implemented in "Liability Predictor," an online tool which may be used as part of chemical library design or for triaging HTS hits. Both the models and the curated datasets are publicly available at https://liability.mml.unc.edu/.
SEQUENCE No. (e.g., 1, 2, 3, etc.); […] (e.g., Cells, Incubation, Reagent, etc.); VALUE; DESCRIPTION.
1; Reagent; 3 uL; Amplex Red and HRP mixture.
2; Compounds and control; 16 nL; Kalypsis pin tool (Wako USA) equipped with a 1536-well pin head. […]
6; Detection; Fluorescence, ViewLux microplate reader, 525 nm excitation, 598 nm emission.
as §15
1. […]
6. Samples were read for fluorescence (Ex/Em = 525(20)/598(25) nm) on a ViewLux CCD imager (PerkinElmer). […]

SMILES: CC(=O)OCC1=C(C(=O)O)N2C(=O)[C@@H](N)[C@H]2SC1
- outcome [1]: inactive
- outcome [2]: inactive

SMILES: O=c1oc2ccccc2c(O)c1Cc1c(O)c2ccccc2oc1=O
- Potency [3]: inactive

SMILES: CCC1(c2ccc(N)cc2)CCC(=O)NC1=O (configuration not stated)
- Potency [3]: inactive
- Potency [4]: inactive
- Potency [5]: inactive
- Potency [6]: inactive
- Potency [7]: inactive
- Potency [8]: inactive

SMILES: c1ccc2c(c1)sc1ccccc12
- Potency [3]: inactive

SMILES: O=C(O)CCCc1ccc(N(CCCl)CCCl)cc1
- Potency [3]: inactive
- Potency [7]: inactive
- Potency [8]: inactive

SMILES: Oc1ccc(Cl)cc1
- Potency [3]: inactive

SMILES: NC(=O)c1cc([N+](=O)[O-])cc([N+](=O)[O-])c1
- Potency [3]: inactive

SMILES: CC(NC(C)(C)C)C(=O)c1cccc(Cl)c1 (configuration not stated)
- Potency [3]: inactive
- outcome [1]: inactive
- outcome [9]: inactive
- outcome [10]: inactive
- Potency [4]: inactive
- Potency [6]: 13.2 µM (active)
- Potency [8]: inactive

SMILES: C#CC(O)(C=CCl)CC (configuration not stated)
- Potency [3]: inactive

SMILES: C=CCN1C[C@H](C)N([C@H](c2ccc(C(=O)N(CC)CC)cc2)c2cccc(OC)c2)C[C@H]1C
- activity change, negative = inhibition [3]: -0.741% [at 9.73 µM] (inactive)
- outcome [1]: inactive [at 11.6 µM]
- activity change, negative = thiol reactive [9]: 24.3% [at 11.5 µM] (inactive)
- activity, negative = inhibition [2]: 1.52% [at 11.6 µM] (inactive)
- redox activity (% of DA3003) [10]: 9.33% [at 11.5 µM] (inactive)

SMILES: CCc1cc2c(s1)-n1c(C)nnc1CN=C2c1ccccc1Cl
- Potency [3]: inactive

SMILES: CC(C)C[C@H](CN)CC(=O)O
- Potency [3]: inactive
- Potency [4]: inactive
- Potency [5]: inactive
- Potency [6]: inactive
- Potency [7]: inactive
- Potency [8]: inactive

SMILES: C=CCC1(C(C)CC)C(=O)NC(=O)NC1=O (configuration not stated)
- Potency [3]: inactive

SMILES: C=C(C)[C@H]1CN[C@H](C(=O)O)[C@H]1CC(=O)O
- Potency [3]: inactive

SMILES: C[C@](O)(CS(=O)(=O)c1ccc(F)cc1)C(=O)Nc1ccc(C#N)c(C(F)(F)F)c1
- Potency [3]: inactive
- Potency [4]: 14.8 µM (active)
- Potency [5]: 0.372 µM (active)
- Potency [6]: 18.7 µM (active)
- Potency [7]: 1.05 µM (active)

SMILES: COP(=S)(OC)SCN1C(=O)c2ccccc2C1=O
- Potency [3]: inactive

SMILES: CCC(CC)(CNC(=O)CCCO)c1cccc(OC)c1
- Potency [3]: inactive

SMILES: C[C@]12CC[C@H]3[C@@H](CC[C@@]45O[C@H]4C(O)=C(C#N)C[C@]35C)[C@H]1CC[C@H]2O
- Potency [3]: inactive
- Potency [6]: inactive
- Potency [8]: inactive

SMILES: C[C@]12CCC(=O)C=C1CC[C@@H]1[C@@H]2CC[C@]2(C)C(=O)CC[C@@H]12
- Potency [3]: inactive

SMILES: C[C@]12CC[C@@H]3c4ccc(OC(=O)N(CCCl)CCCl)cc4CC[C@H]3[C@@H]1CC[C@@H]2OP(=O)(O)O
- Potency [3]: inactive and 12.6 µM (active)
- outcome [1]: inactive
- outcome [9]: inactive
- outcome [2]: inactive
- Potency [5]: inactive
- Potency [6]: inactive
- Potency [7]: inactive
- Potency [8]: inactive

SMILES: CC(C)N(CCC(C(N)=O)(c1ccccc1)c1ccccn1)C(C)C (configuration not stated)
- Potency [3]: inactive
- outcome [1]: inactive
- outcome [2]: inactive
- outcome [10]: inactive

SMILES: CN1C(=O)CCS(=O)(=O)C1c1ccc(Cl)cc1 (configuration not stated)
- Potency [3]: inactive
- Potency [7]: inactive
- Potency [8]: inactive

SMILES: COC(=O)C(c1ccccc1)C1CCCCN1 (configuration not stated)
- Potency [3]: inactive

SMILES: O=C(Nc1ccc(Br)cc1)c1cc(Br)cc(Br)c1O
- Potency [3]: inactive

SMILES: CN1C(=O)COc2c(C(=O)NC3CN4CCC3CC4)cc(Cl)cc21 (configuration not stated)
- Potency [3]: inactive
- Potency [4]: inactive
- Potency [5]: inactive
- Potency [8]: inactive

SMILES: O=P1(N(CCCl)CCCl)NCCCO1 (configuration not stated)
- Potency [3]: inactive
- Potency [4]: inactive
- Potency [5]: 14.8 µM (active)
- Potency [7]: inactive
- Potency [8]: 18.7 µM (active)

SMILES: CC(C)c1cccc(C(C)C)c1O
- Potency [3]: inactive
- Potency [4]: inactive
- Potency [5]: inactive
- Potency [6]: inactive
- Potency [7]: inactive
- Potency [8]: inactive

SMILES: CN1C(=O)NC(=O)C(C)(C2=CCCCC2)C1=O (configuration not stated)
- Potency [3]: inactive

SMILES: COc1cc(OC)c(OC)cc1C=O
- Potency [4]: inactive
- Potency [5]: inactive
- Potency [6]: inactive
- Potency [7]: inactive
- Potency [8]: inactive

SMILES: COc1cccc(C(=O)CCN[C@@H](C)[C@H](O)c2ccccc2)c1
- Potency [3]: inactive
